Assay outcomes as filed in PubChem BioAssay.
TDP1 cell CPT = qHTS for Inhibitors of human tyrosyl-DNA phosphodiesterase 1 (TDP1): qHTS in cells in presence of CPT | chicken DT40 Tdp1-/-;hTDP1 cells + 20 nM CPT, ATP luminescence, 48 h | Potency, µM (top dose mostly 46.2 µM), actives largely listed as inhibitors | actives 12% (n = 420,000) | AID 686979, 2013; note: nearly all actives have a fitted effect of over 55% in size
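Chicken DT40 Tdp1-/- cells complemented with human TDP1, 400 cells/well, exposed to compounds plus 20 nM camptothecin for at least 48 h at 37 C; viability read as ATP content by CellTiter-Glo luminescence.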
IL1B secr inh = qHTS for Inhibitors of Inflammasome Signaling: IL-1-beta AlphaLISA Primary Screen; actives 4.7% (n = 360,000); activity change, % at 57.5 µM; AID 743279, 2014; THP-1 LPS/ATP IL-1B secretion, AlphaLISA, 16 h; active compounds read low; in the data active = activity change below about -50%; inconclusive = mostly about -30% to -49%
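THP-1 cells pretreated 1 hr with compounds (up to 57.5 uM final), then stimulated with LPS (250 ng/mL final) plus ATP (1.25 mM final); secreted IL-1B measured by AlphaLISA after 16 hr, decreased signal indicating inhibition.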
D3 ag = qHTS of D3 Dopamine Receptor Agonist: qHTS | D(3) dopamine receptor (Homo sapiens), P35462 | D3R DiscoveRx beta-arrestin cells, luminescence, 90 min | max activation, % | actives 0.58% (n = 410,000); in the data active = max activation above about 30%
Target sequence (P35462 whole entry, looked up): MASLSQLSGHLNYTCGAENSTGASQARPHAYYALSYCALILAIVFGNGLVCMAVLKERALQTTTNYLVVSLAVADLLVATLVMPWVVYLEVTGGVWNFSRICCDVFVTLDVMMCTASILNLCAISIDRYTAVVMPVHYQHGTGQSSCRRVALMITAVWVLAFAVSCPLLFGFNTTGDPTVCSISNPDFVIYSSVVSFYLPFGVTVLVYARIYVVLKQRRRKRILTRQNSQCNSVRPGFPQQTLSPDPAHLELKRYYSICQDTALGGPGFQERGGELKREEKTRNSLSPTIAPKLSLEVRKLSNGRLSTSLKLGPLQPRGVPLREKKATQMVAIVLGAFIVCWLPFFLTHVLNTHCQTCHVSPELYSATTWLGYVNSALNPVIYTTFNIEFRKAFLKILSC
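Agonist-mode cell screen: cells plated at 1500/well and incubated overnight at 37 °C, then exposed to library compounds for 90 min at 37 °C. Detection reagent was added for 30–60 min at room temperature, and luminescence was read.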
DT40 TDP1 no CPT = qHTS for Inhibitors of human tyrosyl-DNA phosphodiesterase 1 (TDP1): qHTS in cells in absence of CPT | DT40 Tdp1-/- hTDP1 cells, no CPT, ATP luminescence, 48 h | Potency, µM (doses to about 46.2 µM), usual class: inhibitors | actives 15% (n = 420,000) | AID 686978, 2013; note: nearly all actives have a fitted effect of over 55% in size
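No-CPT arm: Tdp1-/-;hTDP1 DT40 cells (400/well) plus compounds, incubated ≥48 hr at 37 °C. Readout CellTiter-Glo luminescence.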
D3 antag = qHTS of D3 Dopamine Receptor Antagonist: qHTS; D(3) dopamine receptor (Homo sapiens), P35462; actives 2.5% (n = 360,000); max response, negative = inhibition, %; D3R cells, DiscoveRx beta-arrestin luminescence, antagonist mode; active compounds read low; in the data active = max response below about -50%; inconclusive = no clear call, values can overlap the other calls
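Cells expressing the human receptor were seeded at 1500 cells/well, incubated overnight at 37 degrees C in 5% CO2, then exposed to library compounds with dopamine controls for 90 minutes at 37 degrees C before luminescent detection.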
ClpP mod = qHTS Assay for Activators of ClpP | Potency, µM (highest dose often 57.5 µM) | AID 651965, 2013 | actives 1.9% (n = 340,000) | ATP-dependent Clp protease proteolytic subunit (Bacillus subtilis (strain 168)), P80244 | purified B. subtilis ClpP, FRET peptide cleavage, 20 min; active = well fitted falling curve with a large enough effect; inconclusive = small, poorly fitted or top-dose-only effect; inactive = no such curve, though single readings can be large or run the other way; note: the source files actives as falling curves though it sought activators and does not explain the sign; nearly all actives have a fitted effect of over 65% in size
Target sequence (P80244 whole entry, looked up): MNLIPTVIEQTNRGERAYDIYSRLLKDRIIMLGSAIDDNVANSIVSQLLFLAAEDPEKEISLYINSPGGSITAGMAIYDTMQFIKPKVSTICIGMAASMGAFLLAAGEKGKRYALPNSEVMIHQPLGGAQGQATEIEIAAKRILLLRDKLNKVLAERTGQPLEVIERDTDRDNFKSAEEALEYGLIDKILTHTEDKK
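FRET quenching reversal measured ClpP activation: 10 microg/mL B. subtilis ClpP at pH 8 with the FRET-FV decapeptide, read at 430 nm after 320 nm excitation. The 20-min minus 0-min signal was scaled between DMSO/no-enzyme wells and ADEP (5.8 microM final).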
Of the large screens only hits and unclear results are named; the others gave an inactive call. Hits are enriched below; roughly 21% of the tested compounds scored in any of these assays. Unless noted, calls come from the whole dose curve; as a rule, active = well fitted inhibition curve with a large enough effect; inconclusive = small, poorly fitted or top-dose-only effect; inactive = flat fitted curve, though single readings scatter.

Cc1ccc(S(=O)(=O)Nc2cc3c(cc2C)n(C)c(=O)c(=O)n3C)c(C)c1	DT40 TDP1 no CPT inconclusive (no result: IL1B secr inh, D3 antag)
O=C(CSc1nncn1-c1cccnc1)N(c1ccccc1)c1ccccc1	none (no result: ClpP mod)
COCc1cc(N2CCN(c3ccccc3F)CC2)nc(-c2ccccc2)n1	TDP1 cell CPT inconclusive, DT40 TDP1 no CPT 12µM (no result: ClpP mod)
Cc1sc2ncnc(SCC(=O)NC3CC3)c2c1C	none
O=C(N/N=C\c1ccc([N+](=O)[O-])o1)C1COc2ccccc2O1 (centres undefined)	TDP1 cell CPT 7.3µM, DT40 TDP1 no CPT 6.5µM (no result: ClpP mod)
O=C(O)CCC(=O)Nc1ccc(SSc2ccc(NC(=O)CCC(=O)O)cc2)cc1	none
NCCN(Cc1ccc(Cl)c(Cl)c1)c1ccc(Br)cn1	TDP1 cell CPT 4µM, DT40 TDP1 no CPT 4µM (no result: IL1B secr inh, D3 ag, D3 antag)
Cc1ccc2c(c1)c1c(c(=O)n(-c3cccc(Cl)c3)c(=O)n1CC(=O)NCCC1=CCCCC1)n2C	none (no result: IL1B secr inh, D3 antag)
COCCn1c(=N)c(C(=O)NCc2ccco2)cc2c(=O)n3ccccc3nc21	D3 antag inconclusive, ClpP mod 28µM
C[C@@H]1CN([C@H](C)CO)C(=O)c2cc(NC(=O)c3ccncc3)ccc2O[C@@H]1CN(C)C(=O)Nc1ccccc1	none
O=C(OCC(=O)N1CCc2ccccc21)c1ccccc1[N+](=O)[O-]	D3 antag inconclusive
Cn1cnc2c(=O)oc3ccc(S(=O)(=O)N4CCN(c5cccc(Cl)c5)CC4)cc3c21	none (no result: IL1B secr inh, D3 antag)
COCC(=O)NCCNc1nc2ccc(C)cc2cc1C	IL1B secr inh inconclusive, ClpP mod 28µM
O=C(N/C(=C\c1ccco1)C(=O)N1CCOCC1)c1ccccc1Cl	none (no result: ClpP mod)
Cc1cc(C)c(NC(=O)Cn2c(=O)n(CCC(=O)NCc3ccccc3Cl)c(=O)c3sccc32)c(C)c1	none (no result: IL1B secr inh, D3 antag)
C[C@](N)(Cc1ccc(O)cc1)C(=O)O	none (no result: IL1B secr inh, D3 antag, ClpP mod)
Cn1c(CNC(=O)c2ccc(Cl)cc2)nnc1SCC(=O)N1CCOCC1	none
C=CCNC(=O)CN1C(=O)c2cccc3cccc1c23	none
O=C(NCC1CCCCC1)c1cc(-c2cc(F)ccc2OCC2CCCO2)n[nH]1 (centres undefined)	TDP1 cell CPT 18µM, IL1B secr inh -56, DT40 TDP1 no CPT inconclusive
CCCCCCC(=O)NN1CCN(C)CC1	none
COc1ccc(NC(=O)CSCC(=O)Nc2ccc(S(=O)(=O)N3CCCC3)cc2)cc1	none
Cc1ccc(-c2cnc(C3CC3)o2)cc1S(=O)(=O)Nc1ccc(F)cc1Cl	TDP1 cell CPT inconclusive, DT40 TDP1 no CPT 26µM (no result: IL1B secr inh, D3 antag)
COCCN(C(=O)COC(=O)C(C)(C)Oc1ccc(Cl)cc1)c1c(N)n(Cc2ccccc2)c(=O)[nH]c1=O	none
COc1ccc(-n2c(=O)c(CCC(=O)N3CCN(c4ccccc4O)CC3)nc3ccccc32)cc1	TDP1 cell CPT 25.9µM, DT40 TDP1 no CPT inconclusive
O=C(NCCc1ccc(Cl)cc1)c1ccc2c(c1)N(Cc1ccccc1)CCS2	TDP1 cell CPT 16µM, DT40 TDP1 no CPT inconclusive (no result: IL1B secr inh, D3 antag)
O=C(COC(=O)C1(c2cccc(F)c2)CCCC1)NCc1cccs1	none
COC(=O)c1ccc2nc(-c3ccco3)c(Cc3cccc(F)c3)n2c1	TDP1 cell CPT 16.4µM, DT40 TDP1 no CPT 18.4µM
CSc1nc2ccc(Nc3nc(N4CCOCC4)nc(N4CCOCC4)n3)cc2s1	TDP1 cell CPT 23µM, DT40 TDP1 no CPT 16µM (no result: IL1B secr inh)
CCOc1ccc(CNC(=O)c2ccc3oc(=O)n(Cc4ccccc4)c3c2)cc1	TDP1 cell CPT inconclusive, DT40 TDP1 no CPT inconclusive (no result: IL1B secr inh, D3 antag)
CCCCNC(=O)c1onc(CSc2ccc(F)c(F)c2)c1C(=O)O	TDP1 cell CPT 21µM
Cn1c(=O)n(C)c2cc(NS(=O)(=O)c3ccccc3)ccc21	TDP1 cell CPT inconclusive
O=C(NNC(=O)C1CCN(Cc2cccc(F)c2)CC1)c1cccc(Cl)c1	DT40 TDP1 no CPT inconclusive
Cc1ccc(S(=O)(=O)N2CCN(c3nc(-c4ccccc4)nc4ccccc34)CC2)cc1	none (no result: IL1B secr inh, D3 ag, D3 antag)
CC(=O)Nc1cc2c(cc1NC(=O)Cn1nc(-c3ccccc3)ccc1=O)OCCO2	none (no result: ClpP mod)
O=C(Nc1ccc(F)c(Cl)c1)NC1CC1	TDP1 cell CPT inconclusive, IL1B secr inh inconclusive
CN(Cc1ccccc1)Cc1nc2c(c(=O)n(C)c(=O)n2C)n1CCCc1ccccc1	TDP1 cell CPT 18.4µM, DT40 TDP1 no CPT 15.8µM
Cn1c(N2CCOCC2)c(/C=N/OC(=O)c2ccc(F)cc2)c2ccccc21	TDP1 cell CPT 3.66µM, DT40 TDP1 no CPT 2.91µM
CCCCCC(=O)N(c1ccc(OCC)cc1)S(=O)(=O)c1ccc2c(c1)n(C)c(=O)n2C	TDP1 cell CPT 20.6µM, DT40 TDP1 no CPT 16.4µM (no result: IL1B secr inh, D3 antag)
COc1ccc(-c2oc3ncn4nc(COc5ccc(C)cc5)nc4c3c2-c2ccc(OC)cc2)cc1	DT40 TDP1 no CPT inconclusive (no result: IL1B secr inh, D3 antag)
Cc1ccc(-c2ccc(CCC(=O)O)n2Cc2ccco2)cc1	ClpP mod 31.6µM
CCOC(=O)c1ccc(NC(=O)C2(c3ccc(Cl)cc3)CCCC2)cc1	TDP1 cell CPT 16.4µM, DT40 TDP1 no CPT inconclusive
